Data reported in the supplement of paper PMC11732987, “Enantioselective OTUD7B fragment discovery through chemoproteomics screening and high-throughput optimisation” (Communications Chemistry, 2025).

Experiments:
Assay in all cases: log2 ratio of Biotin-Ahx-Ub-VS probe labelling (fragment/DMSO); higher = less target engagement (more negative = stronger competition), active = hit call of the paper (q ≤ 0.05, log2 ratio ≤ -1)
Conditions in all cases: compound concentration: 200 uM; treatment time: 3 h
ALG13 = target: T1, ALG13 (UniProt Q9NP73)
T1 sequence (whole entry): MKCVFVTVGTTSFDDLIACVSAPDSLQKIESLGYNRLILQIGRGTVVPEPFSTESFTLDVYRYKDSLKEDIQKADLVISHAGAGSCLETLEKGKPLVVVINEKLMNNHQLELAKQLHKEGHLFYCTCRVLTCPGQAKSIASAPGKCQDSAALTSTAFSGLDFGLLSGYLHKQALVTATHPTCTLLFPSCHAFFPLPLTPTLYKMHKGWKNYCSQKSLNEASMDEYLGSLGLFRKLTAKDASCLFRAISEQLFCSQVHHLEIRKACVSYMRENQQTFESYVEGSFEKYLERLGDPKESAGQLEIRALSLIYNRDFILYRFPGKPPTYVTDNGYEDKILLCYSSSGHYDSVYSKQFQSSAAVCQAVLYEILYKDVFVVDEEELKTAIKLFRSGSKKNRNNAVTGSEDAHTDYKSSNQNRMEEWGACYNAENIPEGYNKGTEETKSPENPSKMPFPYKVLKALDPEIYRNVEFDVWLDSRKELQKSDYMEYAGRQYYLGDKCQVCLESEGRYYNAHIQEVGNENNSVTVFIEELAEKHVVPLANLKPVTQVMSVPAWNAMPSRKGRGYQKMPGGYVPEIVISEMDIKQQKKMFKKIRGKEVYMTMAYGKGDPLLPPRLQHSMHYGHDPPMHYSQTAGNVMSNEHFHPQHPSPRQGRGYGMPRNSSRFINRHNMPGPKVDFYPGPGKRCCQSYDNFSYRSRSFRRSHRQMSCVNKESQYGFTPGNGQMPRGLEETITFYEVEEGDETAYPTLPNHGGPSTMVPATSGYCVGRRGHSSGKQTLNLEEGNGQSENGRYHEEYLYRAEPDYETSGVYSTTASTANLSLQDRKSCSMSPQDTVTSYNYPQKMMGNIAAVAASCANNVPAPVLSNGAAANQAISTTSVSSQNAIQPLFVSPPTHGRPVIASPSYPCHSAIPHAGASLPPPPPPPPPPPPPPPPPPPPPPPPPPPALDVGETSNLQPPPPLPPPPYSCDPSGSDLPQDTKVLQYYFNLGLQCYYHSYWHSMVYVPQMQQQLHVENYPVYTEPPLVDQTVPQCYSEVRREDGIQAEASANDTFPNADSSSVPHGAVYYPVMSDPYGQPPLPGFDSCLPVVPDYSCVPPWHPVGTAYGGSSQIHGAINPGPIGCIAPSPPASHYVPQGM
In short: (§1)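 Global-median-normalised Spectronaut label-free quantities were compared by unpaired t-test, and values are average log2 ratios of fragment over vehicle. Only proteins with ≥2 unique peptides were used. HEK293T lysate (495 µg per sample) was treated in triplicate with fragment at 200 µM or vehicle for 3 h and then with Biotin-Ahx-Ub-VS at 0.5 µM final for 1 h. Labelled DUBs were then NeutrAvidin-enriched, digested with LysC and trypsin, and run by diaPASEF LC-MS/MS.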

ATXN3 = ATXN3 (UniProt P54252)
ATXN3, sequence (P54252 whole entry): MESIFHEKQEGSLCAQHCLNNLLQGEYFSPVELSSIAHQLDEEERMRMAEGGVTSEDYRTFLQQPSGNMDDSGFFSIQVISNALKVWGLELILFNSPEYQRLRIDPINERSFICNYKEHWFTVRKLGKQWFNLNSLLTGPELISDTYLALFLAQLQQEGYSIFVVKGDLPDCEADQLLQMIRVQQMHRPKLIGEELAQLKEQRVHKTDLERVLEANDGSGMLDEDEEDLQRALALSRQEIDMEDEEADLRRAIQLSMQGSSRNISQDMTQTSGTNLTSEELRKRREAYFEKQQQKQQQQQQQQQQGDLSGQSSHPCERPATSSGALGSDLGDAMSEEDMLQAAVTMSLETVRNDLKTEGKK
In short: as §1

BAP1 = target: T2, BAP1 (UniProt Q92560)
T2 sequence (whole entry): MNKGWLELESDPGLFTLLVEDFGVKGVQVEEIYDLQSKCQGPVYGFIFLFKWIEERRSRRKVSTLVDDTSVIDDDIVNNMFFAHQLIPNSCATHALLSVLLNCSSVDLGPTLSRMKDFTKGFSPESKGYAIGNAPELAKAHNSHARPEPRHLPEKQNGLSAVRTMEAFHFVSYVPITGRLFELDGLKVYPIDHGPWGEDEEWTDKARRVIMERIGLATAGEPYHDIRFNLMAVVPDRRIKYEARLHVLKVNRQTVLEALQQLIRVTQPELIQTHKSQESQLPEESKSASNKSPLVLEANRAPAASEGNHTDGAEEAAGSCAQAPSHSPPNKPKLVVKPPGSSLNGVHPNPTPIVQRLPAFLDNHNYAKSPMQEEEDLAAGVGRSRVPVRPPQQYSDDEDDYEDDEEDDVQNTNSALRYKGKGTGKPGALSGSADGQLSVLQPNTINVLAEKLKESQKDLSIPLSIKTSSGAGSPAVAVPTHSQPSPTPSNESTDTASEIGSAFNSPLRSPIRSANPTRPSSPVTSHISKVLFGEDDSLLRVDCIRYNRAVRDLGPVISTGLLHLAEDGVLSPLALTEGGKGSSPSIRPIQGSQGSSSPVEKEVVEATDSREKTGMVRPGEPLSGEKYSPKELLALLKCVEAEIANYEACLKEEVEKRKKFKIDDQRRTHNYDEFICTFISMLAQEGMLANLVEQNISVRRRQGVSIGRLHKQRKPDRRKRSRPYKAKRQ
In short: as §1

EIF3F = EIF3F (UniProt O00303)
EIF3F, sequence (O00303 whole entry): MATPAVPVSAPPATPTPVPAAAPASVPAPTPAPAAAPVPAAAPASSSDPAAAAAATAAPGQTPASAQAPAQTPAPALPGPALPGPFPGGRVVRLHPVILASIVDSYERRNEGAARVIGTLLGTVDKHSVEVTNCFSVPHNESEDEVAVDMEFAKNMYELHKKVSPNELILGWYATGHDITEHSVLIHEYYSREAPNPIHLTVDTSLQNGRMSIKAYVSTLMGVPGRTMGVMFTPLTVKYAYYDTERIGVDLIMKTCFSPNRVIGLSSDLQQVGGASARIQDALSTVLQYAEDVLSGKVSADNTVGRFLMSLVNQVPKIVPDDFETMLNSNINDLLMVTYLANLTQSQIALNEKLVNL
In short: as §1

EIF3H = EIF3H (UniProt O15372)
EIF3H, sequence (O15372 whole entry): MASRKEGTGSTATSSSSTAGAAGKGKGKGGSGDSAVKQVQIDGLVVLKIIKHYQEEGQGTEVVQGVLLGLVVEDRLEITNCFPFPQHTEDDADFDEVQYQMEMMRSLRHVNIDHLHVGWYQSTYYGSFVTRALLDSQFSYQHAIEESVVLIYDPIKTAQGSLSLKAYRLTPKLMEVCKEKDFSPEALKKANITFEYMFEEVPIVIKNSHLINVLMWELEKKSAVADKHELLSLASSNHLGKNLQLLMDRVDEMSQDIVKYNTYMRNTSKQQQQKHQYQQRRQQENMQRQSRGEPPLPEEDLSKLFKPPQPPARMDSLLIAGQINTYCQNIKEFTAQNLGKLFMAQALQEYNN
In short: as §1

FAM105A = target: T3, FAM105A (UniProt Q9NUU6)
T3 sequence (whole entry): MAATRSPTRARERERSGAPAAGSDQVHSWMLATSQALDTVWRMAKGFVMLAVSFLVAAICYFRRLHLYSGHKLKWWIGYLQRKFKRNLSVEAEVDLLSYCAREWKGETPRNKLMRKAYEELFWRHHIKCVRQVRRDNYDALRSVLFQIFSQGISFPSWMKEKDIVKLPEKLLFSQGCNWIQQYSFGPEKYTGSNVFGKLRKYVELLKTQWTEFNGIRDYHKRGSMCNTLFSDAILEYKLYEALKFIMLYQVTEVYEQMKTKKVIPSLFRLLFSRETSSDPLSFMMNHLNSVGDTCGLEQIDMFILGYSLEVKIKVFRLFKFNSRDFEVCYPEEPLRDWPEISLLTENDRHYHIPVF
In short: as §1

OTUB1 = OTUB1 (UniProt Q96FW1)
OTUB1, sequence (Q96FW1 whole entry): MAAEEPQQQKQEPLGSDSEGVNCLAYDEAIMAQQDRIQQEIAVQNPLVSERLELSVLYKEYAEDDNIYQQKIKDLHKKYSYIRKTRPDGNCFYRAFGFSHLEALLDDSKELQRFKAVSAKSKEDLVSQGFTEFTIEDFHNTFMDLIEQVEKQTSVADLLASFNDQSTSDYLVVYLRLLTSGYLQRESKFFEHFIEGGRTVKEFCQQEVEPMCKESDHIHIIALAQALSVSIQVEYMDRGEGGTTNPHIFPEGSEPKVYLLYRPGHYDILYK
In short: as §1

OTUD4 = target: T4, OTUD4 (UniProt Q01804)
T4 sequence (whole entry): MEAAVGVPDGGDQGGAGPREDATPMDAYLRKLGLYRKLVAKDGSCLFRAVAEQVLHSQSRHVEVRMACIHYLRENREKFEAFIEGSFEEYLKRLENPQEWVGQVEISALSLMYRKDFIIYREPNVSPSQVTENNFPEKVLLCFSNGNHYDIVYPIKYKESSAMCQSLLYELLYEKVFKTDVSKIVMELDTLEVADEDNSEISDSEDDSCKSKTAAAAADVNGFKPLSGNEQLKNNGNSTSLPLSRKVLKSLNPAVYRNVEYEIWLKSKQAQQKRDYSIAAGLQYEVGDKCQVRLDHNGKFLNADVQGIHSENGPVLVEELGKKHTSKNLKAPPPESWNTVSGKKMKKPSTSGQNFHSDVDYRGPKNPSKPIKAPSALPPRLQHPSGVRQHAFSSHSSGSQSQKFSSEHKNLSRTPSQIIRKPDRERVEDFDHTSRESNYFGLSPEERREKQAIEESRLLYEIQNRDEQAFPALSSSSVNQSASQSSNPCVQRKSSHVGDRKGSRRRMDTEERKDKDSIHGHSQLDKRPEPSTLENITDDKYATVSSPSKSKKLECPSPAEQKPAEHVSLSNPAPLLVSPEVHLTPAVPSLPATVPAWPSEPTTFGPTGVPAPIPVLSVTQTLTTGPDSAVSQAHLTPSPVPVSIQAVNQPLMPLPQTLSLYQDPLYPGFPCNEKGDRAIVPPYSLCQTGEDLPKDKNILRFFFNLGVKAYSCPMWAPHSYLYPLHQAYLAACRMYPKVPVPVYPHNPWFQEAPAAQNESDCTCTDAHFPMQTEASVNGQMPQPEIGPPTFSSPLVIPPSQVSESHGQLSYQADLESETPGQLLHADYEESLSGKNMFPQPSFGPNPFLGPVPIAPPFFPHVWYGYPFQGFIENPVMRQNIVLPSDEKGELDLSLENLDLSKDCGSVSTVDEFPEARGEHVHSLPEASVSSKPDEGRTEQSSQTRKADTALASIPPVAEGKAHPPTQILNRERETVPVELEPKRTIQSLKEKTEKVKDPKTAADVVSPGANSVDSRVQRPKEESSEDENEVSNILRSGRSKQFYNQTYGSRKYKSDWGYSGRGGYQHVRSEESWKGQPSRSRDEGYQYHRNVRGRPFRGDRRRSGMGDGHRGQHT
In short: as §1

OTUD5 = target: T5, OTUD5 (UniProt Q96G74)
T5 sequence (whole entry): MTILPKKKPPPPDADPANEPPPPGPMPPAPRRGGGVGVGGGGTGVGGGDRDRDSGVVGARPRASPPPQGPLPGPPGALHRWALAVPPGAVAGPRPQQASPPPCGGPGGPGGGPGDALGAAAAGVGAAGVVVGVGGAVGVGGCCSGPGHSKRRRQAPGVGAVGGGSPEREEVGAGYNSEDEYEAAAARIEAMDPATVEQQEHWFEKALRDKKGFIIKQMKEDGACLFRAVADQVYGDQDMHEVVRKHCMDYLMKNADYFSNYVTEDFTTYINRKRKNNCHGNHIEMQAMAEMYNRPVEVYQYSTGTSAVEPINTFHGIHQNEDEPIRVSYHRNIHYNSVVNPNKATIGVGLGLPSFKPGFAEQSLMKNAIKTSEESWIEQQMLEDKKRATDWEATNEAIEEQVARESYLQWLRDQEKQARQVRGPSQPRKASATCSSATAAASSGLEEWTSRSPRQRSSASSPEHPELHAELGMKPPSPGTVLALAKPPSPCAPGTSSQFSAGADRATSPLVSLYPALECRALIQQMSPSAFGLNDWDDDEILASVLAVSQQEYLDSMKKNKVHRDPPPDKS
In short: as §1

Measured: log2 ratio of Biotin-Ahx-Ub-VS probe labelling

Cl.Cn1c(CNC(=O)CCl)nc2cccnc21
active: BAP1 -1.32
inactive: ALG13 0.0884 | ATXN3 -0.424 | EIF3F -0.0906 | EIF3H 0.0923 | FAM105A -0.0642 | OTUB1 -0.136 | OTUD4 -0.388 | OTUD5 -0.323

Cl.O=C(CCl)N1CCC(n2nc3ccccc3n2)CC1
active: ATXN3 -1.1 | BAP1 -2.08
inactive: ALG13 -0.254 | EIF3F -0.315 | EIF3H -0.151 | FAM105A 0.315 | OTUB1 -0.67 | OTUD4 -0.134 | OTUD5 -0.494

Cc1ccc(CNC(=O)CCl)nc1C.Cl
inactive: ALG13 -0.419 | ATXN3 -0.055 | EIF3F -0.526 | EIF3H 0.278 | FAM105A -0.225 | OTUB1 -0.192 | OTUD4 -0.29 | OTUD5 -0.221
active: BAP1 -1.57

CC(c1ccccc1)N(C)C(=O)CCl (stereo unspecified)
inactive: ALG13 -0.0878 | ATXN3 -0.667 | BAP1 -0.362 | EIF3F 0.107 | EIF3H 0.0952 | FAM105A -0.093 | OTUB1 0.146 | OTUD4 -0.0165 | OTUD5 -0.419

Cl.O=C(CCl)N1CCC(Cc2nccs2)C1 (stereo unspecified)
inactive: ALG13 0.0161 | ATXN3 -0.494 | BAP1 -0.428 | EIF3F -0.176 | EIF3H 0.0343 | FAM105A -0.0526 | OTUB1 -0.388 | OTUD4 -0.386 | OTUD5 -0.302

O=C(CCl)N1CCC(C(O)c2ccc(F)cc2)CC1 (stereo unspecified)
inactive: ALG13 0.00454 | ATXN3 -0.475 | BAP1 -0.334 | EIF3F -0.0081 | EIF3H 0.17 | FAM105A -0.0782 | OTUB1 -0.215 | OTUD4 -0.0305 | OTUD5 -0.189

O=C(CCl)N1CCCCCC1c1ncon1 (stereo unspecified)
inactive: ALG13 0.0534 | ATXN3 -0.268 | BAP1 -0.409 | EIF3F 0.0211 | EIF3H 0.132 | FAM105A 0.156 | OTUB1 0.099 | OTUD4 -0.759 | OTUD5 -0.654

O=C(CCl)N1CCCC2CCCCC21 (stereo unspecified)
inactive: ALG13 -0.21 | ATXN3 -0.321 | BAP1 -0.281 | EIF3F -0.196 | EIF3H 0.299 | FAM105A 0.212 | OTUB1 0.0815 | OTUD4 -0.106 | OTUD5 -0.314

O=C(CCl)N[C@H]1CCS(=O)(=O)c2ccccc21
inactive: ALG13 -0.0339 | ATXN3 -0.224 | EIF3F -0.052 | EIF3H 0.251 | FAM105A -0.522 | OTUB1 0.161 | OTUD5 -0.117
active: BAP1 -2.12 | OTUD4 -1.08

Cc1ccc(-c2nnc(C)[nH]2)c(NC(=O)CCl)c1
inactive: ALG13 0.0249 | ATXN3 -0.0255 | EIF3F -0.316 | EIF3H 0.0246 | FAM105A -0.276 | OTUB1 0.149 | OTUD4 -0.353 | OTUD5 -0.237
active: BAP1 -4.24

O=C(CCl)Nc1ccc(F)cc1Cl
active: BAP1 -3.7
inactive: ALG13 -0.23 | ATXN3 -0.598 | EIF3F -0.37 | EIF3H 0.131 | FAM105A 0.0383 | OTUB1 -0.452 | OTUD4 -0.578 | OTUD5 -0.8

Cl.O=C(CCl)N1CCN(Cc2ccccc2)CC1
inactive: ALG13 0.239 | ATXN3 -0.805 | BAP1 -0.734 | EIF3F -0.615 | EIF3H 0.134 | FAM105A -0.0745 | OTUB1 -0.185 | OTUD4 -0.316 | OTUD5 -0.551

Cc1ccc(N2CCC(NC(=O)CCl)C2=O)cc1 (stereo unspecified)
inactive: ALG13 -0.511 | ATXN3 -0.0941 | EIF3F 0.043 | EIF3H -0.278 | FAM105A 0.0934 | OTUB1 0.0513 | OTUD4 0.0319 | OTUD5 0.0904
active: BAP1 -2.46

Cl.O=C(CCl)N1CC(c2ccc(Br)cn2)C1
inactive: ALG13 0.23 | ATXN3 -0.38 | EIF3F -0.158 | EIF3H 0.134 | FAM105A 0.0979 | OTUB1 -0.157 | OTUD4 -0.553 | OTUD5 -0.45
active: BAP1 -1.49
